PRC2 inh: blocks human EZH2/PRC2 H3K27 methylation. 57,000 tested, 0.35% active. DELFIA TRF, 1 h. inhibition, % at 12.5 µM;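 active = mean inhibition of replicates at least 50% and every single replicate also reaching 50%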;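 note: dimethyl H3K27 on biotinylated H3 21-44 peptide detected by antibody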
Target sequence (Q15910 whole entry, looked up): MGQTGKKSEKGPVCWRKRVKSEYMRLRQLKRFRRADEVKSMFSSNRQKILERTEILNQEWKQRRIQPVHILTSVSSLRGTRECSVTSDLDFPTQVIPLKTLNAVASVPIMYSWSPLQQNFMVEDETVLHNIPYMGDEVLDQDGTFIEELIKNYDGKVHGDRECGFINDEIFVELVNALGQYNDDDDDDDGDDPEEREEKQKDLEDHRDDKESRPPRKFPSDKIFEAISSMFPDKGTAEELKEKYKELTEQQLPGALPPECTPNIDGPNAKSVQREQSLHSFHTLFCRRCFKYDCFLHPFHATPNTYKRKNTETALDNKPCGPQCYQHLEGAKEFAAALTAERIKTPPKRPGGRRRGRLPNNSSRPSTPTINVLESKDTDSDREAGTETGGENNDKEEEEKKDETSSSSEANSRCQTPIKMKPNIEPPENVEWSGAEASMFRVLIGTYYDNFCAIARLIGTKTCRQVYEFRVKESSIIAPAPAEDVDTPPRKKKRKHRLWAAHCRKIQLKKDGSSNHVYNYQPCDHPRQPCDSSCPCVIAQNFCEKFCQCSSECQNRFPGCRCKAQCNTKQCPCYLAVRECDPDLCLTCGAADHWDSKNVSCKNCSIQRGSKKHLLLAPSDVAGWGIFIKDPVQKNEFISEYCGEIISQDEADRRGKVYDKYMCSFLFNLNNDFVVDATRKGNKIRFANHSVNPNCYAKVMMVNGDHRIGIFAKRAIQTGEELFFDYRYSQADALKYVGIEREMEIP
Large screens that a line does not name were inactive. This is one part of a sample in which hits are shown more often than they occur.

CSc1ccccc1NC(=O)CN(C)S(=O)(=O)c1ccc(Br)cc1	none
COc1ccc(OC)c(NC(=O)COc2ccc(C(C)(C)C)cc2)c1	none
O=[N+]([O-])c1ccc(CSc2nnc(-c3ccccn3)n2-c2ccccc2)cc1	none
CC1OC(Oc2ccc(-c3cc(=O)c4c(O)cc(OC5OC(CO)C(O)C(O)C5O)cc4o3)cc2)C(O)C(O)C1O (configuration not stated)	none
COc1c2ccoc2cc2oc(=O)ccc12	PRC2 inh 52
CSc1ccccc1NC(=O)CN(c1cccc([N+](=O)[O-])c1)S(C)(=O)=O	none
O=C1CCC(O)c2cccc(O)c21 (configuration not stated)	none
O=C1O[C@@H](c2ccccc2)[C@@H](c2ccccc2)N2[C@@H](c3ccccc3OCCO)[C@]3(C(=O)Nc4ccc(C#CC5(O)CCCCCC5)cc43)[C@@H](C(=O)O)[C@H]12	PRC2 inh 72.8
COc1ccc2c(=O)ccoc2c1	none
O=C(OCc1nc2ccccc2s1)c1ccco1	none
O=C(CSc1n[nH]c(-c2ccc(Cl)cc2Cl)n1)Nc1ccccc1F	none
Cc1nc2ccccc2n1CC(O)COc1ccc(C(C)C)cc1 (configuration not stated)	none
COc1ccc(OC)c(N(CC(=O)Nc2c(C)cc(C)cc2C)S(C)(=O)=O)c1	none
COC(=O)c1ccc(/C=N/NC(=O)c2ccccc2O)cc1	none
O=[N+]([O-])c1cccc(S(=O)(=O)NCCOc2cccc(Cl)c2Cl)c1	none
N#CC(C#N)=C(N)/C(C#N)=C/c1cc(O)c(O)c(O)c1	none
O=C(CNS(=O)(=O)c1cc(Cl)ccc1Cl)Nc1ccc(Br)cc1F	none
COc1ccc(-c2coc3cc(O[C@@H]4O[C@H](CO)[C@@H](O)[C@H](O)[C@H]4O)cc(O)c3c2=O)cc1	none
CC(Oc1cccc(Cl)c1)c1nc(-c2cccnc2)no1 (configuration not stated)	none
COc1ccc(C)cc1NC(=O)CN1C(=O)c2cccc3cccc1c23	none
COC(=O)CCCCCCC(=O)N/N=C/c1ccccc1	none
O=C(CCCCCCC(=O)Nc1ccccc1O)N/N=C/c1ccc(-c2ccccc2)c(F)c1	PRC2 inh 51.0
NC(=O)[C@@H]1[C@H]2C(=O)O[C@H](c3ccccc3)[C@H](c3ccccc3)N2[C@H](c2ccccc2OCCO)[C@@]12C(=O)Nc1ccc(C#CCCO)cc12	none
N#C/C(=C\c1ccc(O)c(O)c1)C(=O)c1ccc(O)c(O)c1	PRC2 inh 94
CC(C)(O)C(O)COc1c2ccoc2cc2oc(=O)ccc12 (configuration not stated)	none
COc1cc(C[C@H]2CO[C@H](c3ccc(O[C@@H]4O[C@H](CO)[C@@H](O)[C@H](O)[C@H]4O)c(OC)c3)[C@H]2CO)ccc1O	PRC2 inh 99.5
O=C(Oc1c(CN2CCOCC2)cc(Cl)c2cccnc12)c1ccc([N+](=O)[O-])cc1	none
Cc1ccc(-n2c(C)nnc2SCC(=O)Nc2ccc(Br)cc2F)cc1	none
Cc1cc(C)c(NC(=O)CN(c2cc(Cl)cc(Cl)c2)S(C)(=O)=O)c(C)c1	none
COc1cccc(NC(=O)CSc2nc(C)c(C)c(C)c2C#N)c1	none
COc1ccccc1NC(=O)Cn1c(C(F)(F)F)nc2ccccc21	none
CCOc1ccc(NC(=O)Cn2cnc3scc(-c4ccc(C)cc4)c3c2=O)cc1	none
CC(=O)N(Cc1ccc(C(C)C)cc1)c1ccc2oc(-c3ccccc3)nc2c1	PRC2 inh 58.0
COC(=O)CCCCCCC(=O)N/N=C/c1cccc(OCCO)c1	none
COc1c(O[C@@H]2O[C@H](C(=O)O)[C@@H](O)[C@H](O)[C@H]2O)cc2oc(-c3ccc(O)cc3)cc(=O)c2c1O	none
C/C=C1\C(O[C@@H]2O[C@H](CO)[C@@H](O)[C@H](O)[C@H]2O)OC=C(C(=O)OC)C1CC(=O)OCC(O)c1ccc(O)c(O)c1 (some centres not stated)	none
O=C(CCCCC(=O)N/N=C/c1ccc(-c2cccc(Cl)c2)o1)NO	none
N#CC(OC1OC(COC2OCC(OC(=O)/C=C/c3ccc(OC4OC(CO)C(O)C(O)C4O)cc3)C(O)C2O)C(O)C(O)C1O)c1ccccc1 (configuration not stated)	PRC2 inh 90
COc1ccc(-c2cc(=O)c3c(O)c(OC)c(O[C@H]4O[C@H](CO[C@@H]5O[C@@H](C)[C@H](O)[C@@H](O)[C@H]5O)[C@@H](O)[C@H](O)[C@H]4O)cc3o2)cc1	none
Nc1c(S(=O)(=O)O)cc(Nc2cccc3ccccc23)c2c1C(=O)c1ccccc1C2=O	PRC2 inh 82
N#Cc1c(-c2ccccc2)nc(SCC(=O)Nc2cccc(C(F)(F)F)c2)[nH]c1=O	none
O=C1N(O)C2(C=CCCC2)/C(=N/O)C12CCCCC2 (configuration not stated)	none
Cc1cccc(OCC(=O)Nc2ccc3oc(-c4ccncc4)nc3c2)c1	none
N#Cc1c(-c2ccccc2)nc(SCC(=O)Nc2ccc(Oc3ccccc3)cc2)[nH]c1=O	PRC2 inh 87
Cc1ccc(NC(=O)CCN2C(=O)c3ccccc3S2(=O)=O)cc1Cl	none
CCOC(=O)N1CCN(Cc2nnc(-c3ccc4c(c3)OCO4)o2)CC1	none
O=C(COc1ccccc1)Nc1ccc2oc(-c3cccc(Cl)c3)nc2c1	none
CO[C@@H]1CN(C)C(=O)c2ccc(NS(=O)(=O)c3cccc(F)c3)cc2OC[C@@H](C)N(Cc2cc(F)ccc2F)C[C@H]1C	none
C=CCOC(=O)C1=C[C@H](c2csc3ccccc23)C[C@H](OCc2ccc(CO)cc2)O1	PRC2 inh 59
Fc1ccccc1CSc1nnc(-c2cnccn2)n1Cc1ccco1	none
Cn1nnnc1SCC(=O)Nc1cccc(Cl)c1	none
Cc1ccc(F)c(NC(=O)CSc2nnc(C)s2)c1	none
COc1ccc(OCC(=O)Nc2sc(C)c(C)c2C(N)=O)cc1	none
CCc1cccc(C)c1NC(=O)CSc1nnc(-c2ccncc2)n1-c1ccc(C)cc1	none
O=C1O[C@H](c2ccccc2)[C@H](c2ccccc2)N2[C@H]1[C@@H](C(=O)O)[C@]1(C(=O)Nc3ccc(C#CC4(O)CCCCCC4)cc31)[C@H]2c1ccccc1OCCO	PRC2 inh 60.3
O=C1O[C@H](c2ccccc2)[C@H](c2ccccc2)N2[C@H]1[C@@H](C(=O)N1CCCCCCC1)[C@]1(C(=O)Nc3ccc(C#CC4(O)CCCCCC4)cc31)[C@H]2c1ccc(OCCO)cc1	none
O=[N+]([O-])c1cccc(S(=O)(=O)NCCOc2ccccc2-c2ccccc2)c1	PRC2 inh 52.7
Cn1c(SCC(=O)Nc2c(F)cc(F)cc2Br)nnc1-c1cnccn1	none
C=CCNC(=O)[C@H]1[C@@H]2C(=O)O[C@@H](c3ccccc3)[C@@H](c3ccccc3)N2[C@@H](c2ccccc2OCCO)[C@]12C(=O)Nc1ccc(C#CC3(O)CCCCCC3)cc12	none
O=C(CCCCC(=O)N/N=C/c1ccc(-c2ccccc2)cc1)NO	none
COc1ccc(-c2c(-c3ccc(OCc4cnn(-c5ccccc5)c4)c(C)c3O)n[nH]c2C)cc1	none
O=C(CSc1n[nH]c(-c2ccc(Cl)cc2Cl)n1)Nc1cccc(Cl)c1Cl	none
O=C(Nc1cccc2ccccc12)OCCn1ncc2ccccc2c1=O	none

Bioassay records (PubChem BioAssay)
